About 4,900 (1.5%) of roughly 330,000 compounds were called active. This is one part of a sample in which actives are shown more often than they occur.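 How the source made its calls: active means inhibition above the mean inhibition across the screen plus 3 SD (cut at about 25% in these data); inactive means the rest.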
What follows are compounds tested against Platelet-activating factor acetylhydrolase (Homo sapiens) (UniProt Q13093) (assay: pPAFAH enzyme inhibitors, primary screen, biochemical, fluorescence polarization, human (AID 463082;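 further: inhibitors block binding of the rhodamine activity-based probe so polarization drops; 0% = enzyme with DMSO and 100% = wells lacking pPAFAH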)). Conditions: recombinant pPAFAH, FP-rhodamine probe fluorescence polarization; at 3.39 µM; stronger effect = higher value.
Sequence of Platelet-activating factor acetylhydrolase (Homo sapiens) (Q13093 whole entry, looked up): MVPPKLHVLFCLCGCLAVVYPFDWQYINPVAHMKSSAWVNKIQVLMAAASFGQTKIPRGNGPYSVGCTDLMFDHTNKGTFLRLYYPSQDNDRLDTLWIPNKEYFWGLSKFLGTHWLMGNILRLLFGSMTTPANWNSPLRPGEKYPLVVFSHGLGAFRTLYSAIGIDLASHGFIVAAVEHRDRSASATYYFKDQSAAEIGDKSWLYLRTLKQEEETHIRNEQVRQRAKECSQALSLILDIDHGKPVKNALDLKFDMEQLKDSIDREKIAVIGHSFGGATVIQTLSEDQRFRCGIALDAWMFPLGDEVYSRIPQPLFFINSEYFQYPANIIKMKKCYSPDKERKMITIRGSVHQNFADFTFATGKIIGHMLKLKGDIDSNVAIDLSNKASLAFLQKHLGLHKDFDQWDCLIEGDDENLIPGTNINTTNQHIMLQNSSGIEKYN

Compound | inhibition
C=CCN1C=C2C(=O)C(C)(OC(=O)CCc3ccccc3)C(=O)C=C2C=C1c1ccc(C#N)cc1 (stereo not drawn) | 12.6% (inactive)
Cc1ccc(N(C(=O)CNC(=O)c2ccco2)C(C(=O)NC2CCCC2)c2ccncc2)cc1 (stereo not drawn) | 3.58% (inactive)
CC1=C/C(=N\OS(=O)(=O)c2ccccc2)C=CC1=O | 0.71% (inactive)
O=S(=O)(Oc1ccccc1C(=S)N1CCOCC1)c1ccc(Cl)cc1 | 4.58% (inactive)
O=C1COc2ccc(C(=O)COC(=O)c3cccnc3Cl)cc2N1 | 3.48% (inactive)
O=C(N/N=C\c1cccnc1)c1cc(-c2ccccc2)nc2c(Cl)cccc12 | -1.21% (inactive)
COc1ccc(/C=C/C(=O)c2ccc(NS(=O)(=O)c3ccc(C)cc3)cc2)cc1O | 23.6% (inactive)
CN(CC(=O)NCC(c1ccccc1)N1CCCC1)S(=O)(=O)c1ccc(Cl)cc1 (stereo not drawn) | -2.68% (inactive)
CC(=O)N1CCN(C(=O)c2cc(-c3ccc(Cl)s3)nc3ccccc23)CC1 | 3.56% (inactive)
O=C(COC(=O)CNS(=O)(=O)c1ccc(F)c(F)c1F)NC1CCCC1 | 29.2% (active)
COC(=O)c1cccc(N(C(=O)c2ccco2)C(C(=O)NC2CCCC2)c2ccco2)c1 (stereo not drawn) | -7.26% (inactive)
COC(=O)c1cc(S(=O)(=O)Nc2ccc(C)c(F)c2)c[nH]1 | 37.4% (active)
Cc1coc2c(O)cc3c(c12)OC1(N2CCCCC2)C(=O)NCCCC31 (stereo not drawn) | 27.6% (active)
CCCCNC(=O)CCn1c(=O)c2ccccc2n(Cc2cc(C)ccc2C)c1=O | 1.95% (inactive)
Cc1ccc(C)c(NC(=O)CCC(=O)N/N=C2/CC(=O)CC(C)(C)C2)c1 | 34.2% (active)
COc1ccc(/C=C(\NC(=O)c2ccccc2)C(=O)NCCN2CCOCC2)cc1OC | 4.35% (inactive)
COc1ccc(S(=O)(=O)Nc2cccc3c2O[C@H](CN(C)S(=O)(=O)c2ccc(OC)cc2)[C@@H](C)CN([C@H](C)CO)C3=O)cc1 | 3.76% (inactive)
CCCCOc1ccc(NC(=O)[C@@H]2CCCN2C(=O)C2CCN(S(=O)(=O)c3ccc(C)cc3)CC2)cc1 | 11.9% (inactive)
COc1ccc(C2C(C#N)=C(N)Oc3cc(N)ccc32)cc1OC (stereo not drawn) | 26% (active)
CCC(=O)Nc1sc(C(=O)Nc2ccccc2)c(C)c1C(=O)OC | 50.5% (active)
CCCCN1C(=O)/C(=C/C=C2/C=Cc3ccccc3N2CC)SC1=S | -3.21% (inactive)
O=C(CCN1CCN(c2ccccc2)CC1)NNC(=S)Nc1ccccc1 | 3.64% (inactive)

Compound | inhibition
COC(=O)c1ccc(COc2ccc(/C=C/C(=O)c3ccc(OC)c(CSCC(=O)O)c3)cc2OC)cc1 | 28.7% (active)
O=C(c1ccco1)N(Cc1nc2ccccc2c(=O)[nH]1)C1CCCC1 | 2.71% (inactive)
CCOc1ccccc1NC(=O)CCc1nnc2ccc(NCc3ccco3)nn12 | 6.27% (inactive)
COc1ccc(CNc2cc(C)cc(C)c2)cc1OC | 0.82% (inactive)
COc1cc(C(=O)Nc2oc(-c3ccccc3)c(-c3ccccc3)c2C#N)cc(OC)c1OC | 4.29% (inactive)
Cn1c(SCC(=O)Nc2ccc(N3CCOCC3)cc2)nnc1C(F)(F)F | -4.91% (inactive)
COCCN1C(=O)C(=O)/C(=C(/O)c2ccc(S(=O)(=O)N3CCOCC3)cc2)C1c1ccc(OC)c(OC)c1 (stereo not drawn) | 0.25% (inactive)
N#CC1=C(N)Oc2c(sc3ccccc23)C1c1ccco1 (stereo not drawn) | 26.5% (active)
CC(C)Oc1c(Br)cc(Br)cc1/C=N/NC(N)=S | 1.45% (inactive)
CCN(CCCNC(=O)C1CCN(S(=O)(=O)c2cnc[nH]2)CC1)c1ccccc1 | -2.66% (inactive)
Cc1cc(NC(=O)C(C)N2C(=O)c3ccccc3S2(=O)=O)no1 (stereo not drawn) | 5.49% (inactive)
COc1ccc(CNC(=O)Cc2ccc(-c3ccccc3)cc2)cc1OC | 31.1% (active)
CCOC(=O)CNC(=O)/C(=C\c1ccc(F)cc1)NC(=O)c1ccccc1 | -2.32% (inactive)
CC(Oc1ccc(F)cc1F)C(=O)/C=C/N(C)C (stereo not drawn) | 0.46% (inactive)
Cc1cnc(C)c(N2CCN(C(=O)C3CCC(=O)N(CCc4cccc(F)c4)C3)CC2)n1 (stereo not drawn) | 4.96% (inactive)
Cn1cccc1C(C#N)c1ccccc1C#N (stereo not drawn) | 6.28% (inactive)
Cc1nc(NC(=O)c2cccc(Cl)c2)sc1-c1csc(Nc2cccc(Cl)c2)n1 | 11.3% (inactive)
Cc1ccc(C)c(NC(=O)CCC(=O)NNC(=O)c2cccs2)c1 | 4.49% (inactive)
CCOc1ccc(N/C(N)=N/c2nc(C)c(C)c(=O)[nH]2)cc1 | 5.08% (inactive)
COc1ccc(N2CCN(C3CC(=O)N(c4ccc5c(c4)OCCO5)C3=O)CC2)cc1 (stereo not drawn) | -4.08% (inactive)
O=C(COc1ccc(/C=N/NS(=O)(=O)c2ccccc2)cc1)NCCc1ccccc1 | 4.79% (inactive)
O=[N+]([O-])c1ccc(N2CCN(S(=O)(=O)c3ccccc3)CC2)cc1N1CCc2ccccc2C1 | -4.15% (inactive)

Compound | inhibition
O=C1C=C(c2cccc(Cl)c2O)C[C@@H](c2ccc(F)cc2)C1 | 4.07% (inactive)
COC(=O)c1sc(N2CCN(Cc3ccccc3)CC2)nc1N | 5.95% (inactive)
Cc1cccc(C)c1Nc1nnc(SCC(=O)NCCCN2CCCC2=O)s1 | 1.62% (inactive)
CN(C)S(=O)(=O)c1ccc(N2CCCC2)c(C(=O)Nc2cccc(F)c2)c1 | -2.43% (inactive)
CCN(CC)S(=O)(=O)c1ccc(N2CCOCC2)c(NC(=O)C2COc3ccccc3O2)c1 (stereo not drawn) | 1.62% (inactive)
O=C(NCCN1CCOC1=O)C1CCC(=O)N(CCc2ccc(Cl)cc2)C1 (stereo not drawn) | 6.31% (inactive)
Cc1ccccc1NC(=O)c1cc(S(=O)(=O)Nc2cccc(C(=O)O)c2)ccc1Cl | 2.58% (inactive)
O=C(CC1C(=O)NCCN1CC(c1ccccc1)c1ccccc1)NCCc1cn[nH]c1 (stereo not drawn) | 7.44% (inactive)
Cc1cccc(-n2c(C)cc(/C=N\NC(=O)c3cccs3)c2C)c1 | 22% (inactive)
O=C(NC(=S)Nc1cccc2c(O)cccc12)c1cccc(Br)c1 | 8.85% (inactive)
Cc1cc(C)c2c(Cn3ccnc3)cc(=O)oc2c1 | -1.95% (inactive)
NC(=O)c1ccsc1NC(=O)COC(=O)COc1ccc(C=O)cc1 | 7.9% (inactive)
CCSC1=C(C#N)C(=O)n2c1cc1c2CCCC1 | 8.15% (inactive)
Cc1cc(/C=N/Nc2ccc([N+](=O)[O-])cn2)c(C)n1-c1cccc(C(=O)O)c1 | 66.3% (active)
CC1(N2CCOCC2)CC2(O)C(=[N+]1[O-])CCc1nonc12 (stereo not drawn) | 11.9% (inactive)
COc1ccccc1NC(=O)CCN1CCN(c2ccc(Cl)cc2)CC1 | 6.99% (inactive)
CCOC(=O)c1ccc(NC(=O)C2CC(=O)N(c3ccc4c(c3)OCCO4)C2)cc1 (stereo not drawn) | 29.3% (active)
O=C(O)c1ccc(N/N=C/c2cn(-c3ccccc3)nc2-c2cccs2)cc1 | 34% (active)
Cn1nc(C(C)(C)C)c([N+](=O)[O-])c1C(N)=O | -0.25% (inactive)
CC(C)C1N=C2c3ccccc3N=C(SCC(=O)c3ccc(O)c(O)c3)N2C1=O (stereo not drawn) | 55.4% (active)
Cc1ccc(-c2nn(-c3ccccc3)cc2/C=C2\SC(=S)N(CCCCCC(=O)O)C2=O)o1 | 31.3% (active)
Cc1cccc(NS(=O)(=O)c2ccc(C)c(C(N)=O)c2)c1 | 9.98% (inactive)

Compound | inhibition
COc1cc(NC(=O)CCS(=O)(=O)c2ccc3c(c2)oc(=O)n3C)cc(OC)c1 | 3.91% (inactive)
Cc1ccc(C(=O)OCC(=O)NC(=O)Cc2ccccc2)c(O)c1 | 5.13% (inactive)
COCCOC(=O)c1sc(=S)n(CCOC)c1N | 27.2% (active)
Cc1ccc(NS(=O)(=O)c2ccc(N/N=C/c3ccccc3OCC(=O)O)c([N+](=O)[O-])c2)c(C)c1 | 88.4% (active)
CCOC(=O)c1cc(C#N)c(N2CCCCC2)nc1-c1ccccc1 | 4.27% (inactive)
CCN(CC)S(=O)(=O)c1cc([N+](=O)[O-])ccc1NNC(=O)Nc1ccccc1 | 12% (inactive)
CC(=O)Nc1ccc(OCCC[n+]2cccc(C(=O)[O-])c2)cc1 | -0.37% (inactive)
O=[N+]([O-])c1ccccc1SNc1ccccn1 | 3.58% (inactive)
COCC1CCCN(Cc2nc(-c3ccc4c(c3)OCO4)no2)C1 (stereo not drawn) | 0.91% (inactive)
COc1ccc(NC(=O)C(NC(C)=O)C(=O)NCc2ccccc2Cl)cc1 (stereo not drawn) | -2.3% (inactive)
CCCn1c(N)c(C(=O)CSc2nnc(-c3cccnc3)n2-c2ccc(C)cc2C)c(=O)[nH]c1=O | 4.8% (inactive)
CCc1cc2c(=O)c(-c3nc4ccccc4n3C)c(CCCC(=O)O)oc2cc1OC(=O)C(C)(C)C | 3.51% (inactive)
Cc1c(S(=O)(=O)NCc2ccccc2)c(=O)n(C)c(=O)n1C | 3.56% (inactive)
CCOC(=O)[C@H]1[C@H]2COc3ccc(C)cc3[C@@H]2N2C(=O)CN(Cc3ccc(F)cc3)C(=O)[C@@]12C | -0.02% (inactive)
Cc1ccc(S(=O)(=O)N2CCN(CC(=O)N/N=C/c3cc([N+](=O)[O-])ccc3Cl)CC2)cc1 | 3.66% (inactive)
CC(C)C(C)(C#N)NC(=O)CSc1nc2scc(-c3ccccc3)c2c(=O)[nH]1 (stereo not drawn) | 11.1% (inactive)
O=C(Nc1ccc(F)c([N+](=O)[O-])c1)C1CCCO1 (stereo not drawn) | -1.09% (inactive)
CCc1nnc(NC(=O)C2CC(=O)N(c3ccc4c(c3)OCCO4)C2)s1 (stereo not drawn) | 2.68% (inactive)
CCCCCCCC(=O)OC(CN1CCCCCC1)CN1CCCC1=O (stereo not drawn) | -5.64% (inactive)
CCN1CC=C2C(C#N)=C(N)C(C#N)(C#N)[C@H](c3ccoc3)[C@H]2C1 | 25.2% (active)
O=C1CCC([N+](=O)[O-])C(c2ccccc2Br)N1 (stereo not drawn) | 2.25% (inactive)
CCCCn1c(N)c(N(CC(C)C)C(=O)c2cnc(C)cn2)c(=O)[nH]c1=O | 7.57% (inactive)

From PubChem BioAssay AID463082 (The Scripps Research Institute Molecular Screening Center, 2010)
